# Results taken from PubChem BioAssay (Tox21).
# A number with no mark means an inactive call. Results filed as inconclusive are left out. Entries that show only a call come without a potency. Active and inactive are the calls of the source. Unless noted, the call rests on the fitted dose curve; in most records, active means well fitted curve in the direction sought with a large enough effect in the repeat runs; inconclusive means weak or mixed curves; inactive means no such curve, though single readings can be large; an effect the other way counts as inactive or inconclusive.
# What was measured:
# [1] = A CellTox Green Cytotoxicity Assay to monitor cytotoxicity in HepG2 cells - 8 hour (AID 1224890); further: nearly all actives have a fitted effect of over 45% in size
# Procedure, shortened: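 Measurements at 0, 8, 16, 24, 32 and 40 h of treatment captured CellTox Green fluorescence in HepG2 cells that had been co-plated with reagent and preincubated 5 h at 37 C/5% CO2.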
# [2] = qHTS assay to identify small molecule antagonists of the estrogen receptor alpha (ER-alpha) signaling pathway using the BG1 cell line in the presence of 0.1 nM 17-beta-estradiol - cell viability counter screen (AID 1259241); further: nearly all actives have a fitted effect of over 40% in size
# Procedure, shortened: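 Viability in VM7Luc4E2 cells after 22 hr compound exposure under 0.1 nM 17beta-estradiol stimulation, by CellTiter-Fluor.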
# [3] = qHTS assay to identify small molecule antagonists of the androgen receptor (AR) signaling pathway using the MDA cell line in the presence of 0.5 nM R1881 - cell viability counter screen (AID 1259242); further: nearly all actives have a fitted effect of over 45% in size
# Procedure, shortened: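 Concentration-response screen of compounds for toxicity in MDA-kb2 reporter cells: 16 hr at 37C with 0.5 nM R1881, endpoint live-cell protease fluorescence measured in the reporter wells.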
# [4] = qHTS assay to identify small molecule phospholipidosis (PLD) inducers (AID 1259344; active means well fitted curve in the direction sought with a large enough effect; an effect the other way counts as inactive or inconclusive)
# Procedure, shortened: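 Accumulated phospholipid, stained red by LipidTOX during 24 h compound treatment of HepG2 cells at 37 C, is quantified from images as pit number and intensity, normalised per cell using Hoechst-stained nuclei.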
# [5] = qHTS assay to identify small molecule HDAC inhibitors (AID 1259364); further: potency means the concentration at half of the fitted maximal effect;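 further: wild-type HCT-116 cells with endogenous class I/II HDAC activity; nearly all actives have a fitted effect of over 45% in size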; on activity change, negative = inhibition: top concentration of the series differs between compounds
# Procedure, shortened: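 Screening used wild-type human colon HCT-116 cells incubated overnight, dosed with compounds for 2 hours, and assayed with a homogeneous luminogenic HDAC I/II reagent for 30 minutes at room temperature.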
# [6] = qHTS assay to identify small molecule HDAC inhibitors - cell viability counter screen (AID 1259365); further: series mostly up to about 92 µM; nearly all actives have a fitted effect of over 50% in size
# Procedure, shortened: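 Cytotoxicity was gauged in wild-type HCT-116 cells after a brief 2hr treatment with DMSO-dissolved compounds at 37C and 5% CO2, using CellTiter-Glo luminescence developed for 30min at room temperature.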
# [7] = qHTS assay to identify small molecule agonists of the sonic hedgehog signaling (Shh) pathway - cell viability counter screen (AID 1259366); further: nearly all actives have a fitted effect of over 50% in size
# Procedure, shortened: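 Stable Gli1-Luc NIH/3T3 clone, 2,000 cells/well. Compound exposure 24hr at 37C. Read-out: CellTiter-Fluor fluorescence.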
# [8] = qHTS assay to identify small molecule antagonists of the sonic hedgehog signaling (Shh) pathway - cell viability counter screen (AID 1259367); further: nearly all actives have a fitted effect of over 55% in size
# Procedure, shortened: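 CellTiter-Fluor signal in conditioned medium-stimulated 3T3 Gli1-Luc cells, 23 hr compound exposure, 37C.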
# [9] = qHTS assay to identify small molecule agonists of the sonic hedgehog signaling (Shh) pathway (AID 1259368; calls by dose curve; further: nearly all actives have a fitted effect of over 15% in size; further: potency means the concentration at half of the fitted maximal effect;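 on activity change: NIH/3T3-derived 3T3Gli1-Luc cells carrying a stable Gli1-driven firefly luciferase reporter; series mostly up to about 92 µM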)
# Procedure, shortened: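 Hedgehog pathway agonism scored by increased firefly luciferase luminescence in 3T3Gli1-Luc cells treated 24 hr at 37 C; detection used a 30 min room-temperature reagent incubation.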
# [10] = qHTS assay to identify small molecule antagonists of the sonic hedgehog signaling (Shh) pathway (AID 1259369; calls by dose curve; further: nearly all actives have a fitted effect of over 45% in size)
# Procedure, shortened: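 NIH/3T3 stable Gli1-Luc clone, 2,000 cells/well, 4hr settle; cpd + conditioned medium 24hr; Luc reagent 30min RT; luminescence.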
# [11] = qHTS assay to identify small molecule agonists of the androgen receptor (AR) signaling pathway in the presence of an antagonist - cell viability counter screen (AID 1259379);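 further: MDA-kb2 human breast cancer cells carrying an MMTV luciferase reporter; series mostly up to about 92 µM; nearly all actives have a fitted effect of over 25% in size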
# Procedure, shortened: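 MDA-kb2 viability measured by CellTiter-Fluor fluorescence in the same wells as the luciferase signal; nilutamide 3.0uM final; 15-point compound titration; 16 hr at 37C.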
# [12] = qHTS assay to identify small molecule agonists of the estrogen receptor beta (ER-beta) signaling pathway - cell viability counter screen (AID 1259380); further: nearly all actives have a fitted effect of over 30% in size
# Procedure, shortened: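 Measured: luminescence from CellTiter-Glo after 30 min at room temperature, added to wells already read for the LiveBLAzer FRET reporter (2 hr substrate); ER-beta-UAS-bla HEK293T cells had 16 hr compound treatment at 37C, 5% CO2.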
# [13] = qHTS assay to identify small molecule agonists or antagonists of the thyroid stimulating hormone receptor (TSHR) signaling pathway - wild type cell line counter screen (AID 1259384; calls by dose curve)
# Procedure, shortened: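 Counter screen in untransfected Hek293: compounds (15-point titration, triplicate) plus phosphodiesterase inhibitor Ro20-1724 added after 18 h plating; 30 min RT. Intracellular cAMP via competitive d2/cryptate immunoassay, 1 h incubation.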
# [14] = target: Estrogen receptor (Homo sapiens) (UniProt P03372); assay: qHTS assay to identify small molecule antagonists of the estrogen receptor alpha (ER-alpha) signaling pathway using the BG1 cell line in the presence of 0.1 nM 17-beta-estradiol (AID 1259244); further: nearly all actives have a fitted effect of over 50% in size
# Procedure, shortened: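 Compounds were tested against 0.1 nM (final) 17beta-estradiol in VM7Luc4E2 cells, which express full-length ER-alpha and an ERE-luciferase reporter; luminescence was recorded following 22 h exposure.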
# [15] = target: Estrogen receptor beta (Homo sapiens) (UniProt Q92731); assay: qHTS assay to identify small molecule agonists of the estrogen receptor beta (ER-beta) signaling pathway (AID 1259377; active means well fitted activation curve with a large enough effect in the signal ratio in the repeat runs, not every such curve was filed as active; the % refers to the signal ratio)
# Procedure, shortened: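 Measured by fluorescence intensity from a B/G FRET beta-lactamase substrate (2 h, room temperature) in ER-beta-UAS-bla HEK293T cells treated with DMSO-dissolved compounds for 16 hr at 37C and 5% CO2.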
# [16] = target: Estrogen receptor beta (Homo sapiens) (UniProt Q92731); assay: qHTS assay to identify small molecule antagonists of the estrogen receptor beta (ER-beta) signaling pathway (AID 1259378; active means well fitted inhibition curve with a large enough effect in the signal ratio in the repeat runs, not every such curve was filed as active; the % refers to the signal ratio)
# Procedure, shortened: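 Antagonist mode: compounds added to beta-lactamase reporter HEK293T ER-beta-UAS cells stimulated with E2 (1nM final), 16 hr at 37C. LiveBLAzer B/G FRET substrate, 2 hours room temperature, fluorescence read-out.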
# [17] = qHTS assay to identify small molecule antagonists of the estrogen receptor beta (ER-beta) signaling pathway - cell viability counter screen (AID 1259382);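 further: HEK293T cells carrying ER-beta-UAS-bla reporter stimulated with estradiol; series mostly up to about 92 µM; nearly all actives have a fitted effect of over 55% in size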
# Procedure, shortened: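 Readout: luminescence, CellTiter-Glo, same wells as bla assay. System: ER-beta-UAS-bla GripTite HEK293T, 2% charcoal-stripped FBS. Exposure: compounds plus 1nM 17-beta-estradiol, 16 hr, 37C.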
# [18] = target: Estrogen receptor (Homo sapiens) (UniProt P03372); assay: qHTS assay to identify small molecule agonists of the estrogen receptor alpha (ER-alpha) signaling pathway in the presence of an antagonist (AID 1259383; calls by dose curve; further: nearly all actives have a fitted effect of over 15% in size; further: potency means the concentration at half of the fitted maximal effect; on activation: top concentration of the series differs between compounds)
# Procedure, shortened: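 Quantitative HTS confirmation: compounds titrated at 15 concentrations onto estrogen-deprived VM7Luc4E2 cells carrying a four-ERE luciferase construct, with ICI-182,780 present at 10.0nM final. Signal is luminescence after 22hr exposure.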
# Chain of Estrogen receptor (Homo sapiens) (P03372 whole entry, looked up): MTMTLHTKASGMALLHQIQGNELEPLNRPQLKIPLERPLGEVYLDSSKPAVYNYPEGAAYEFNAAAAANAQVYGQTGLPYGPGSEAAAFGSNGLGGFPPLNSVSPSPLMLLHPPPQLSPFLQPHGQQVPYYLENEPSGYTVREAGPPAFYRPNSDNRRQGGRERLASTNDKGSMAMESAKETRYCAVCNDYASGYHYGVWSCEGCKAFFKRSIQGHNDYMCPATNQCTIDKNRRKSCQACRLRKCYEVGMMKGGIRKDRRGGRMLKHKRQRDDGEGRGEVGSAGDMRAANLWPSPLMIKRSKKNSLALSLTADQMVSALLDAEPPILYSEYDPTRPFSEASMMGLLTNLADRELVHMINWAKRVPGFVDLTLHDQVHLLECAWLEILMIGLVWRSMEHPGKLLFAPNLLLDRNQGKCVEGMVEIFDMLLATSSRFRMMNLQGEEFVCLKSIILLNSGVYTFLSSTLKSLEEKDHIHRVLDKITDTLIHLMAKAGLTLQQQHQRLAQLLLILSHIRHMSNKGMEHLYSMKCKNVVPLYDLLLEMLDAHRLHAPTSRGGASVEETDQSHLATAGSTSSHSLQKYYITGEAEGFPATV
# Chain of Estrogen receptor beta (Homo sapiens) (Q92731 whole entry, looked up): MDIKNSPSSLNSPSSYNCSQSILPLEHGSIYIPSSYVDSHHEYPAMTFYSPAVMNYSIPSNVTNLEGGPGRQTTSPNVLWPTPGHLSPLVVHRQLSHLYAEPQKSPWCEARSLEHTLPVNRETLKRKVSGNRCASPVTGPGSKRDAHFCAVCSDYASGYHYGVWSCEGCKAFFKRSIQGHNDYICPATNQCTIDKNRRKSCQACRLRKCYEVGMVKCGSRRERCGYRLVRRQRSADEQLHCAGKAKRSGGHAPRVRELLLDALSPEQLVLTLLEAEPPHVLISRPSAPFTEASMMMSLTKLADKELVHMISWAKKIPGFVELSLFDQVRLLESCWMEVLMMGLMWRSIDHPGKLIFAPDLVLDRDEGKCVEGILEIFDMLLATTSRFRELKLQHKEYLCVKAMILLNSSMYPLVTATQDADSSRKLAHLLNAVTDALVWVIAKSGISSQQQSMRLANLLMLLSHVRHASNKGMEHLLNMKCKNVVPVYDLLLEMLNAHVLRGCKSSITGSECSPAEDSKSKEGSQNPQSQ
compound,measurement,setting,value
Cc1c(Cl)cccc1Nc1ccccc1C(=O)O,Potency,[1],inactive
same,Potency,[2],inactive
same,Potency,[3],inactive
same,Potency,[4],inactive
same,Potency,[5],inactive
same,outcome,[6],inactive
same,Potency,[7],inactive
same,Potency,[8],inactive
same,Potency,[9],inactive
same,Potency,[10],inactive
same,Potency,[11],inactive
same,Potency,[12],inactive
same,outcome,[13],inactive
CCC(CC)C(=O)O,Potency,[1],inactive
same,Potency,[2],inactive
same,Potency,[3],inactive
same,Potency,[14],inactive
same,Potency,[5],inactive
same,Potency,[7],inactive
same,Potency,[8],inactive
same,Potency,[9],inactive
same,Potency,[10],inactive
same,Potency,[15],inactive
same,Potency,[16],inactive
same,Potency,[11],inactive
same,Potency,[12],inactive
same,Potency,[17],inactive
CC(=O)CC/C=C(\C)CC/C=C(\C)CC/C=C(\C)CCC=C(C)C,Potency,[1],inactive
same,Potency,[2],inactive
same,Potency,[3],inactive
same,Potency,[4],inactive
same,Potency,[5],inactive
same,outcome,[6],inactive
same,Potency,[7],inactive
same,Potency,[8],inactive
same,Potency,[9],inactive
same,Potency,[10],inactive
same,Potency,[15],inactive
same,Potency,[16],inactive
same,Potency,[11],inactive
same,Potency,[12],inactive
same,Potency,[17],inactive
O=C(O)c1ccc2c(c1)nc(C(=O)NC1CCN(C3CC3)CC1)n2Cc1cc(-c2ccc(Cl)s2)on1,cytotoxicity increase,[1],1.82% [at 15.8 µM]
same,"activity change, negative = cytotoxicity",[2],3.2% [at 19 µM]
same,"viability change, negative = cytotoxic",[3],1.29% [at 19 µM]
same,"activity change, negative = inhibition",[14],-4.46% [at 19 µM]
same,"activity change, negative = inhibition",[5],-4.76% [at 19 µM]
same,"activity change, negative = cytotoxicity",[6],0.77% [at 19 µM]
same,"viability change, negative = cytotoxic",[7],1.29% [at 19 µM]
same,"viability change, negative = cytotoxic",[8],0.451% [at 19 µM]
same,activity change,[9],"-5.1% [at 18.9 µM, stronger effect = higher value]"
same,"activity change, negative = inhibition",[10],-2.6% [at 19 µM]
same,activation,[15],-4.72% [at 19 µM]
same,"activity, negative = inhibition",[16],18.6% [at 19 µM]
same,"activity change, negative = cytotoxicity",[11],2.61% [at 19 µM]
same,"activity change, negative = cytotoxicity",[17],-12.8% [at 19 µM]
same,cAMP activity change,[13],1.96% [at 18.9 µM]
O=C(O)c1ccc2cc(O)ccc2c1,Potency,[1],inactive
same,Potency,[2],inactive
same,Potency,[3],inactive
same,Potency,[14],inactive
same,Potency,[5],inactive
same,outcome,[6],inactive
same,Potency,[7],inactive
same,Potency,[8],inactive
same,Potency,[9],inactive
same,Potency,[10],inactive
same,Potency,[15],inactive
same,Potency,[16],inactive
same,Potency,[12],inactive
same,Potency,[17],inactive
CCc1ccc2c(c1)C(=O)c1ccccc1C2=O,Potency,[1],inactive
same,Potency,[2],inactive
same,Potency,[3],inactive
same,Potency,[14],inactive
same,Potency,[5],0.77 µM (active)
same,Potency,[7],inactive
same,Potency,[8],inactive
same,Potency,[9],6.86 µM (active)
same,Potency,[10],inactive
same,Potency,[12],inactive
same,Potency,[17],inactive
same,Potency,[18],2.43 µM (active)
same,outcome,[13],inactive
C=CC(=O)OCCCCCCCCCC,Potency,[1],inactive
same,Potency,[2],inactive
same,Potency,[3],inactive
same,Potency,[14],inactive
same,Potency,[5],inactive
same,outcome,[6],inactive
same,Potency,[7],inactive
same,Potency,[8],inactive
same,Potency,[9],inactive
same,Potency,[10],inactive
same,Potency,[11],inactive
same,Potency,[12],inactive
same,Potency,[17],inactive
same,outcome,[13],inactive
CCc1c(C)[nH]c2c1C(=O)C(CN1CCOCC1)CC2 (stereo not drawn),Potency,[1],inactive
same,Potency,[2],inactive
same,Potency,[3],inactive
same,Potency,[4],inactive
same,Potency,[5],inactive
same,outcome,[6],inactive
same,Potency,[7],inactive
same,Potency,[8],inactive
same,Potency,[9],inactive
same,Potency,[10],inactive
same,Potency,[11],inactive
same,Potency,[12],inactive
same,Potency,[17],inactive
same,outcome,[13],inactive
Cc1ccccc1CCO,Potency,[1],inactive
same,Potency,[2],inactive
same,Potency,[3],inactive
same,Potency,[14],inactive
same,Potency,[5],inactive
same,outcome,[6],inactive
same,Potency,[7],inactive
same,Potency,[8],inactive
same,Potency,[9],inactive
same,Potency,[15],inactive
same,Potency,[16],inactive
same,Potency,[11],inactive
same,Potency,[12],inactive
same,Potency,[17],inactive
same,Potency,[18],inactive
same,outcome,[13],inactive
